{"source": "PubChem BioAssay (NCATS)", "key": {"[1]": {"assay": "qHTS Assay for Lipid Storage Modulators (AID 1519; calls by dose curve)", "conditions": "Drosophila S3 cells, BODIPY lipid droplet/cell ratio, laser cytometry, cells loaded with oleic acid", "method_in_brief": "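Cells seeded at 5,000 per well were treated with compounds over a concentration series and loaded with oleic acid (400 uM, as added). Lipid droplet fluorescence (488 nm excitation, 500-530 nm channel) was read by laser-scanning cytometry and normalized to 20 uM Triacsin C.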"}, "[2]": {"assay": "Primary qHTS for small molecule stabilizers of the endoplasmic reticulum resident proteome: Secreted ER Calcium Modulated Protein (SERCaMP) assay (AID 1508630)", "conditions": "SH-SY5Y GLuc-SERCaMP (Gaussia luciferase released on ER calcium loss) secretion, thapsigargin, luminescence; series mostly up to 38.4 µM", "method_in_brief": "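GLuc-SERCaMP-expressing SH-SY5Y cells, pretreated 16 h with compound, are challenged with thapsigargin to empty ER calcium stores; after 4 h, coelenterazine is added directly to the medium and luminescence is imaged.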"}, "[3]": {"assay": "qHTS for Inhibitors of Plasmodium falciparum (DD2) proliferation (AID 504314);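 note: parasite DNA measured by SYBR Green fluorescence after red cell lysis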", "conditions": "P. falciparum Dd2 in erythrocytes, SYBR Green growth, 72 h; series mostly up to 6.11 µM", "method_in_brief": "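Infected RBCs, 0.3% parasitemia, 2.5% Hct; compound 72 h, 37C/5% CO2; lyse + SYBR Green I, RT overnight, dark; read ex485/em535; normalize to DMSO and artemisinin 0.29 uM.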"}, "[4]": {"assay": "qHTS for Inhibitors of Plasmodium falciparum (GB4) proliferation (AID 504315); note: nearly all actives have a fitted effect of over 50% in size", "conditions": "P. falciparum GB4 in erythrocytes, SYBR Green DNA, 72 h; series mostly up to 6.7 µM", "method_in_brief": "(§1)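 Erythrocytes infected with P. falciparum line (0.3% parasitemia, 2.5% hematocrit final) incubated with compounds 72 h at 37 °C, 5% CO2; SYBR Green lysis buffer added, fluorescence read next day. Normalized to 0.29 uM artemisinin and DMSO.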"}, "[5]": {"assay": "qHTS for Inhibitors of Plasmodium falciparum (7G8) proliferation (AID 504316)", "conditions": "P. falciparum 7G8 in erythrocytes, SYBR Green DNA, 72 h; series mostly up to 6.7 µM", "method_in_brief": "as §1"}, "[6]": {"assay": "qHTS for Inhibitors of Plasmodium falciparum (HB3) proliferation (AID 504318)", "conditions": "P. falciparum HB3 in erythrocytes, SYBR Green DNA, 72 h; series mostly up to 7.21 µM", "method_in_brief": "as §1"}, "[7]": {"assay": "qHTS for Inhibitors of Plasmodium falciparum (CP250) proliferation (AID 504320)", "conditions": "P. falciparum CP250 in erythrocytes, SYBR Green DNA, 72 h; series mostly up to 6.7 µM", "method_in_brief": "as §1"}, "[8]": {"conditions": "measured here: cell count channel max response"}, "[9]": {"conditions": "measured here: lipid channel max response"}}, "note": "“And” between values parts separate entries of the source, which are not always exact repeats. Equal values may be shown once. Inconclusive results are not listed. Where a call stands in place of a potency, no number is given. The source made the active and inactive calls. Unless noted, calls come from the whole dose curve; as a rule, active = well fitted curve in the direction sought with a large enough effect; inconclusive = small, poorly fitted or top-dose-only effect, or another doubt; inactive = no such curve, though single readings can be large; an effect the other way counts as inactive or inconclusive."}
{"smiles": "CC(=O)Nc1ccc(OC[C@@H](O)CNC(C)C)cc1", "values": [{"measurement": "activity change, negative = inhibition", "setting": "[1]; at 25.7 µM (top of the series)", "value": "-2.39% (inactive)"}, {"measurement": "activity change, negative = inhibition", "setting": "[1]; at 57.5 µM (top of the series)", "value": "-10.4% (inactive)"}, {"measurement": "max response", "setting": "[1]; [8]", "value": "-2.07% and -0.999%"}, {"measurement": "max response", "setting": "[1]; [9]", "value": "-5.59% and -8.67%"}]}
{"smiles": "N#CC(=C(/N)Sc1ccccc1N)/C(C#N)=C(/N)Sc1ccccc1N", "values": [{"measurement": "Potency", "setting": "[2]", "value": "inactive"}]}
{"smiles": "c1ccc2oc(C3=NCCN3)cc2c1", "values": [{"measurement": "activity change, negative = inhibition", "setting": "[1]; at 57.5 µM (top of the series)", "value": "-5.14% (inactive)"}, {"measurement": "max response", "setting": "[1]; [8]", "value": -13.1, "unit": "%"}, {"measurement": "max response", "setting": "[1]; [9]", "value": -18.7, "unit": "%"}, {"measurement": "Potency", "setting": "[2]", "value": "inactive"}]}
{"smiles": "C=C[C@@]1(C)CC(=O)[C@@]2(O)[C@@]3(C)[C@@H](O)CCC(C)(C)[C@@H]3[C@H](O)[C@H](OC(C)=O)[C@@]2(C)O1", "values": [{"measurement": "activity change, negative = inhibition", "setting": "[1]; at 57.5 µM (top of the series)", "value": "-0.114% (inactive)"}, {"measurement": "max response", "setting": "[1]; [8]", "value": 13.9, "unit": "%"}, {"measurement": "max response", "setting": "[1]; [9]", "value": 18.7, "unit": "%"}, {"measurement": "Potency", "setting": "[2]", "value": "inactive"}]}
{"smiles": "CNC(=S)NCCCCc1cnc[nH]1", "values": [{"measurement": "Potency", "setting": "[2]", "value": "inactive"}]}
{"smiles": "O=C(O)COc1ccc(OCCNC[C@H](O)COc2ccccc2)cc1", "values": [{"measurement": "Potency", "setting": "[2]", "value": "inactive"}]}
{"smiles": "CCCCCC#CCC#CCC#CCC#CCCCC(=O)O", "values": [{"measurement": "Potency", "setting": "[2]", "value": "inactive"}]}
{"smiles": "NCCCCCCNS(=O)(=O)c1cccc2ccccc12", "values": [{"measurement": "Potency", "setting": "[2]", "value": "inactive"}]}
{"smiles": "Nc1c(S(=O)(=O)O)cc(Nc2ccc(Cl)cc2)c2c1C(=O)c1ccccc1C2=O", "values": [{"measurement": "Potency", "setting": "[2]", "value": "inactive"}]}
{"smiles": "OC[C@H]1OC([S-])[C@H](O)[C@@H](O)[C@H]1O.[Au+]", "note": "(some centres undefined)", "values": [{"measurement": "Potency", "setting": "[2]", "value": "inactive"}]}
{"smiles": "C[C@@]12C(=O)OC(=O)[C@@]1(C)[C@@H]1CC[C@@H]2O1", "values": [{"measurement": "Potency", "setting": "[2]", "value": "inactive"}]}
{"smiles": "CCCCCCCCCCCCCCCC(=O)C(F)(F)F", "values": [{"measurement": "activity change, negative = inhibition", "setting": "[1]; at 57.5 µM (top of the series)", "value": "2.39% (inactive)"}, {"measurement": "max response", "setting": "[1]; [8]", "value": -9.26, "unit": "%"}, {"measurement": "max response", "setting": "[1]; [9]", "value": -5.47, "unit": "%"}]}
{"smiles": "CC(C)NC[C@@H](O)COc1ccc(CCOCC2CC2)cc1", "values": [{"measurement": "activity change, negative = inhibition", "setting": "[1]; at 25.7 µM (top of the series)", "value": "-3.72% (inactive)"}, {"measurement": "activity change, negative = inhibition", "setting": "[1]; at 57.5 µM (top of the series)", "value": "3.94% (inactive)"}, {"measurement": "max response", "setting": "[1]; [8]", "value": "2.99% and 8.52%"}, {"measurement": "max response", "setting": "[1]; [9]", "value": "-0.358% and 14.4%"}, {"measurement": "Potency", "setting": "[2]", "value": "inactive"}]}
{"smiles": "O=[N+]([O-])c1ccc(CSc2ncnc3c2ncn3C2OC(CO)C(O)C2O)cc1", "note": "(centres undefined)", "values": [{"measurement": "Potency", "setting": "[2]", "value": "inactive"}]}
{"smiles": "O[C@@H](c1ccccc1)C1CCN(CCc2ccccc2)CC1", "values": [{"measurement": "activity change, negative = inhibition", "setting": "[1]; at 57.5 µM (top of the series)", "value": "3% (inactive)"}, {"measurement": "max response", "setting": "[1]; [8]", "value": 5.72, "unit": "%"}, {"measurement": "max response", "setting": "[1]; [9]", "value": 10.3, "unit": "%"}, {"measurement": "Potency", "setting": "[2]", "value": "inactive"}]}
{"smiles": "C[C@@H]1Nc2ccc(Cl)cc2S(=O)(=O)N1", "values": [{"measurement": "activity change, negative = inhibition", "setting": "[1]; at 57.5 µM (top of the series)", "value": "6.73% (inactive)"}, {"measurement": "max response", "setting": "[1]; [8]", "value": -1.71, "unit": "%"}, {"measurement": "max response", "setting": "[1]; [9]", "value": 3.08, "unit": "%"}]}
{"smiles": "N[C@@H](Cn1cc(F)c(=O)[nH]c1=O)C(=O)O", "values": [{"measurement": "activity change, negative = inhibition", "setting": "[1]; at 57.5 µM (top of the series)", "value": "-2.96% (inactive)"}, {"measurement": "max response", "setting": "[1]; [8]", "value": 17.5, "unit": "%"}, {"measurement": "max response", "setting": "[1]; [9]", "value": 14.7, "unit": "%"}, {"measurement": "Potency", "setting": "[2]", "value": "inactive"}]}
{"smiles": "CC(=O)OC[C@H]1O[C@H](C#Cc2ccc(F)cc2F)C=C[C@H]1OC(C)=O", "values": [{"measurement": "Potency", "setting": "[3]", "value": "inactive"}, {"measurement": "Potency", "setting": "[4]", "value": "inactive"}, {"measurement": "Potency", "setting": "[5]", "value": "inactive"}, {"measurement": "Potency", "setting": "[6]", "value": "inactive"}, {"measurement": "Potency", "setting": "[7]", "value": "inactive"}]}
{"smiles": "COc1ccc2c(c1)O[C@H](c1ccc3c(c1)OCO3)[C@@H](OC(=O)Nc1ccc(C)c(Br)c1)C2=O", "values": [{"measurement": "Potency", "setting": "[3]", "value": "inactive"}, {"measurement": "Potency", "setting": "[4]", "value": "inactive"}, {"measurement": "Potency", "setting": "[5]", "value": "inactive"}, {"measurement": "Potency", "setting": "[6]", "value": "inactive"}]}
{"smiles": "COC(=O)CC1c2ccccc2C(Cc2ccc(OC)cc2)=C(C)N1C(=O)OC", "note": "(centres undefined)", "values": [{"measurement": "Potency", "setting": "[3]", "value": "inactive"}, {"measurement": "Potency", "setting": "[4]", "value": "inactive"}, {"measurement": "Potency", "setting": "[5]", "value": "inactive"}, {"measurement": "Potency", "setting": "[6]", "value": "inactive"}, {"measurement": "Potency", "setting": "[7]", "value": "inactive"}]}
